Source: PubChem BioAssay AID1020 (Sanford-Burnham Center for Chemical Genomics, 2008)
The campaign covered roughly 200,000 compounds. About 240 (0.12%) were called active. The entries come from a sample that favours actives as a whole. A number with no mark means an inactive call. Cut-off read from the data, not from the text of the source: active = inhibition above about 50%; inactive = the rest.

tested on: glucose-6-phosphate dehydrogenase [Leuconostoc mesenteroides]; assay: L. mesenteroides G6PDH inhibitors, counter-screen for G6PDH-coupled screening assays, biochemical, Leuconostoc mesenteroides enzyme (AID 1020); details: Purified L. mesenteroides G6PDH, diaphorase/resazurin coupled fluorescence, 45 min; at 5 µM; hits give high values

Compound | inhibition
Cc1ccc(Nc2nnc(SCC(=O)c3cc4ccccc4o3)s2)cc1C | -1.5%
Cc1nc(N)c(Br)c(C)c1Br | 4%
O=C(O)/C=C/c1cn(Cc2ccccc2)nc1-c1cccs1 | 2%
O=C(NC(=S)NC1CCSC1=O)c1ccccc1F (centres undefined) | 13.8%
CSc1ccc(CNCCN2CCOCC2)cc1 | 11%
Cc1ccccc1C(=O)OC1OC(=O)C(Cl)=C1Nc1ccccc1 (centres undefined) | 2.3%
CC(C)CC[n+]1ccn(C2=C([O-])c3ccccc3C(=O)/C2=N\S(=O)(=O)c2ccccc2)c1 | 52.9% (active)
CN(CC(=O)Nc1ccccc1[N+](=O)[O-])Cc1ccc(Br)cc1 | -0.3%
COc1ccc2c(c1)c(=O)c(C(=O)c1ccc(Cl)cc1)cn2CC(=O)Nc1ccc(F)cc1 | -1.7%
O=C1Nc2ccc([N+](=O)[O-])cc2C1=Nc1cccc(CO)c1 | 46.7%
CC(=O)Oc1cc2c(C(=O)NCCN3CCOCC3)c(C)oc2c2ccccc12 | 51% (active)
Cc1ccc(NC(=O)OCCNC(=O)c2ccncc2)cc1 | 7.9%
Cc1nn(-c2ccccc2)c(C)c1/C=N/NC(=O)CSc1nc2ccccc2c(=O)n1-c1ccccc1 | -5.5%
O=C(/C=C/c1ccc(Cl)c([N+](=O)[O-])c1)c1cccnc1 | 0.4%
Cc1ccnc2nc(C(=O)Nc3nnc(-c4ccccc4)o3)nn12 | 4.6%
COC(=O)c1ccc(NC(=O)CSc2nncc3ccc(OC)c(OC)c23)cc1 | 2.5%
CN(C(=O)CSc1nncc2ccccc12)C1CCCCC1 | -2.2%
CCOC(=O)c1cnc2[nH]c3ccccc3n2c1=O | 5%
COC(=O)CC(=O)N1CCN(c2ccc(Cl)c(Cl)c2)CC1 | -3.9%
COC1=CCC2([N+](=O)[O-])CN(CC(=O)O)CC1([N+](=O)[O-])C2 (centres undefined) | -3.5%
CC(=O)Nc1ccc(S(=O)(=O)N(CCc2ccccc2)CC(=O)N/N=C/c2ccc(C(=O)O)cc2)cc1 | 6.2%
COc1cc(NC(=S)NNC(=O)CC(C)C)c(OC)cc1Cl | -0.9%
COCC(C)n1c(C)cc(C(=O)CSc2cc(C)c3ccccc3n2)c1C (centres undefined) | -2.6%
CCc1nc(C)cn1S(=O)(=O)c1cc([N+](=O)[O-])ccc1Cl | 6.7%
C=CCn1c(CCNC(=O)c2cccs2)n[nH]c1=S | 10.1%

Compound | inhibition
CC(Cc1cccs1)NC(=O)c1cccc(Cl)c1 (centres undefined) | 7%
CCO[C@H]1OC(C(=O)Nc2ccccc2)=C[C@@H](C2CC2)[C@@H]1CCCO | 10.9%
CCC1CCCCN1C(=S)Nc1ccc(SC(F)F)cc1 (centres undefined) | -14.7%
CC(C)CNC(=S)NC(=O)c1ccc(Cl)cc1 | 4.7%
CC(C(=O)N=Nc1c(O)n(C)c2ccc(Br)cc12)n1cnc2ccccc2c1=O (centres undefined) | -0.8%
CC1(C)C2CC=C(/C=N/NC(=O)c3ccc(Cl)cc3)C1C2 (centres undefined) | 6.3%
O=C(Nc1ccc(-c2ccc3nncn3n2)cc1)C1CCCCC1 | 3.6%
OC(c1nnc(-c2ccccc2)o1)c1cccs1 (centres undefined) | 10.6%
N#Cc1ncc(C(F)(F)F)cc1Oc1cccnc1 | 1.5%
COC(=O)C1=NNC2(c3ccc(C)cc3)C(=O)N(c3cccc(C)c3C)C(=O)C12 (centres undefined) | 5.9%
O=[N+]([O-])c1ccc(NCCCO)c(C(F)(F)F)c1 | 1.5%
O=C1CSC(=S)N1/N=C/c1ccc(O)c([N+](=O)[O-])c1 | 5.2%
Cc1ccccc1NC(=S)NNC(=O)c1cccc(Br)c1 | 1.2%
CCCCn1c(O)c(N=NC(=O)Cn2c(C(F)(F)F)nc3ccccc32)c2ccccc21 | 7.1%
CCOc1ccc(C(c2c(C)[nH][nH]c2=O)c2c(C)[nH][nH]c2=O)cc1OCC | 12.1%
O=C(COC(=O)c1cc2c(s1)CCCC2)NCc1ccccc1Cl | -30.3%
O=C1c2cccc3c([N+](=O)[O-])ccc(c23)C(=O)N1CC1CCCO1 (centres undefined) | 0.7%
C/C(=N\NC(=O)CNC(=O)C(c1ccccc1)c1ccccc1)c1ccc(C)cc1 | 11.2%
O=C(CC1NCCNC1=O)Nc1cc(Cl)cc(Cl)c1 (centres undefined) | -3.6%
O=C(Nc1ccc(Cl)cc1)C1c2cccc[n+]2CC(=O)N1Cc1ccc2c(c1)OCO2 (centres undefined) | 10.2%
Cc1ccc(O)c(-c2cc(C(=O)Nc3c(C)n(C)n(-c4ccccc4)c3=O)[nH]n2)c1 | 4%
COc1ccc(Cn2c(-c3ccc(Cl)cc3)c[n+]3ccccc23)cc1 | -9.3%
O=C(c1cn2ccccc2n1)N1CCc2c([nH]c3ccccc23)C1c1ccccn1 (centres undefined) | 16.7%
Cc1ccc2cc(C)c(N3CCC(C)CC3)nc2c1 | 12.3%
